# Compounds without any hit were thinned out: in the full panel of roughly 79,000, 15% have a hit. Unmarked numbers belong to inactive results. Activity calls are given as the source filed them. Cut-off read from the data, not from the text of the source: active = growth inhibition above about 70%; inactive = the rest.
# Key:
# [1] = NCI Yeast Anticancer Drug Screen. Data for the rad50 strain (AID 155);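 note: 0% = growth of vehicle-only cultures of the same strain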; conditions: S. cerevisiae rad50 strain growth inhibition; at 50.0 µM; active compounds read high
# In short: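 Compounds were tested on a yeast strain with an engineered DNA damage repair alteration; the reported value is growth inhibition normalised to vehicle treatment.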
# [2] = NCI Yeast Anticancer Drug Screen. Data for the mec2-1 strain (AID 157); conditions: S. cerevisiae mec2-1 strain, at 50.0 µM, active compounds read high
# In short: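 Test agents were screened against the mec2-1 yeast strain, with defined DNA repair or cell cycle alteration. Growth was scored as inhibition against vehicle-only controls.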
# [3] = NCI Yeast Anticancer Drug Screen. Data for the sgs1 mgt1 strain (AID 161);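 note: 0% = growth of cultures given vehicle only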; conditions: S. cerevisiae sgs1 mgt1 strain, at 50.0 µM, active compounds read high
# In short: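 Test agents were incubated with a DNA-repair-mutant yeast strain. Growth was then read and compared against vehicle-treated controls.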
# [4] = NCI Yeast Anticancer Drug Screen. Data for the cln2 rad14 strain (AID 165);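 note: 0% = growth equal to vehicle treated cultures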; conditions: S. cerevisiae cln2 rad14 strain, at 50.0 µM, active compounds read high
# In short: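 Growth of compound-exposed yeast (cln2 rad14 genotype) measured and expressed as inhibition relative to vehicle.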
# [5] = NCI Yeast Anticancer Drug Screen. Data for the bub3 strain (AID 167); conditions: S. cerevisiae bub3 mutant strain, at 50.0 µM, active compounds read high
# In short: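 Growth of a checkpoint-deficient yeast mutant is measured after compound exposure. Values represent inhibition relative to vehicle.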
# [6] = NCI Yeast Anticancer Drug Screen. Data for the mlh1 rad18 strain (AID 175); conditions: S. cerevisiae mlh1 rad18 strain growth inhibition; at 50.0 µM; active compounds read high
# In short: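 In this whole-cell yeast screen, a strain with altered DNA damage repair is challenged with compound, and its growth is measured against matched vehicle-treated controls.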
Compound,growth inhibition [1],growth inhibition [2],growth inhibition [3],growth inhibition [4],growth inhibition [5],growth inhibition [6]
O=c1[nH]c(-c2cccnc2)nnc1-c1ccc(Cl)cc1,17.1%,2.4%,10.4%,28.4%,27.9%,4.2%
COc1ccc(/C=C/C=C/C(=O)O)cc1OC,-2.8%,-9.7%,-12.4%,5.85%,2.8%,15.1%
NC1=NS(=O)(=O)c2ccccc21,14.8%,-11.7%,3.1%,-48.7%,-1.35%,-1.55%
O=C(NCCN1CCCCC1)c1ccc(Br)cc1,-15.2%,-16.4%,-12.6%,-6%,-18.9%,-47.1%
O=[N+]([O-])c1cc([N+](=O)[O-])c2ccccc2c1NS(=O)(=O)c1ccc(Br)cc1,7.35%,18.9%,36.4%,0.7%,36%,70.5% (active)
O=C1OC2(c3ccc(O)cc3Oc3cc(O)ccc32)c2ccccc21,6.6%,0.55%,10.2%,26.7%,-0.05%,-1.2%
CC1(C)CCC23CCC4(C)C(CCC5C6(C)CCC(=O)C(C)(C)C6CCC54C)C2C1OC3 (configuration not stated),-27.4%,-4.15%,-4.05%,20.9%,-0.7%,-5.1%
CSc1nc2ccc(NCn3c(=O)sc4cc(Br)ccc43)cc2s1,1%,38.9%,4.6%,30.9%,65.5%,42%
CCCCN(CCCC)CC(O)c1cc(-c2ccc(C(F)(F)F)cc2)nc(-c2ccc(C(F)(F)F)cc2)c1 (configuration not stated),25%,2.45%,2.2%,-24.2%,-33.8%,82.3% (active)
C=C1C(=O)OC2C1CCC(C)=C1C(=O)C=C(C)C12 (configuration not stated),-24.3%,-12.5%,-6.6%,13.2%,-13.9%,-16.2%
Cc1ncc(C(N)=O)c(N)n1,21%,-2.05%,-11.6%,-42%,-13.6%,8.3%
Nc1ncnc2scnc12,14.4%,-0.55%,-8.5%,0.9%,-3.25%,1.65%
CC(C)N(C(=O)c1ccc([Si](C)(C)C)c(C(=O)N(C(C)C)C(C)C)n1)C(C)C,30.6%,19.8%,20.9%,9.4%,0.1%,28.5%
CC1OC(OC2C(OC3C(OC4CCC5(C)C(CCC6(C)C5CC=C5C7CC(C)(C)CCC7(C(=O)O)CCC56C)C4(C)C)OCC(O)C3O)OC(CO)C(O)C2O)C(O)C(O)C1O (configuration not stated),92.8% (active),94.4% (active),94.3% (active),92.3% (active),93.8% (active),93.8% (active)
NC(=O)C1CC(O)CN1C(=O)c1cccnc1 (configuration not stated),11.2%,19.8%,15.3%,-7%,8.9%,5.35%
CCC1c2ccccc2[C@H]2C(c3ccccc3)=NN(c3ccccc3)[C@H]2N1CC (some centres not stated),26.6%,-5.05%,-0.7%,-2.9%,1.5%,40.5%
CC1=C(C)C(=O)c2c(OC(=O)c3ccccc3)ccc(OC(=O)c3ccccc3)c2C1=O,-18.8%,7.7%,19.3%,-18.7%,-1.2%,-13.8%
O=C(c1ccccc1)C(CBr)C(Br)c1ccccc1 (configuration not stated),-17.4%,24.7%,10.1%,-24.8%,16.9%,1.75%
O=C(Nc1cccc(C(=O)NCCCO)c1)/C(=C/c1ccccc1)NC(=O)c1ccccc1,0%,-1.85%,1.45%,9.35%,-2.4%,4.35%
O=C(N=Nc1c(O)[nH]c2ccc(Br)cc12)c1ccncc1,-1.75%,2.8%,9.6%,3.2%,8.25%,-10.1%
COCCOC(=O)c1ccc(C(N)=NC2CCCCC2)cc1,-1.2%,4.25%,3.9%,0.95%,8.65%,-0.7%

Compound,growth inhibition [1],growth inhibition [2],growth inhibition [3],growth inhibition [4],growth inhibition [5],growth inhibition [6]
CC1=C(c2cc(C(=O)Nc3cccc(C(F)(F)F)c3)nc(NC#N)n2)Sc2ccccc2N1,17.4%,1.2%,-3.2%,-2.85%,2.7%,11.8%
N/N=C1/CCCc2nonc21,-19.7%,-17.1%,-29.4%,-22.2%,-25.4%,-48.4%
CCC(=O)/C=C/C1=C(C)CCCC1(C)C,-9.95%,-9.65%,6.25%,-5.8%,5.8%,-13.4%
C1CCC2(CC1)OCCO2,-0.75%,-37.9%,-20.8%,1.3%,-7.85%,0.6%
COc1ccccc1N=Nc1c(-c2cccs2)nn(C(=S)SC)c1C(F)(F)F,-3.5%,10.2%,-21.6%,-3.9%,18.7%,30.8%
OC1CNc2c(ccc3ccccc23)C1 (configuration not stated),10.7%,-26.4%,-13.4%,-17%,-38%,-6.25%
Nc1ccccc1C(=O)/C=C/c1c(O)ccc2ccccc12,29.6%,9.5%,10.2%,15.9%,21.1%,34.3%
CC(=O)Nc1c(C)ccc([N+](=O)[O-])c1C,-3.2%,-2.2%,-9.7%,5.95%,2.7%,13.5%
COc1ccc(N2C(=O)C3c4[nH]c5ccc(F)cc5c4C4CCC(C(C)(C)C)CC4C3C2=O)cc1 (configuration not stated),-7.05%,-2.3%,1.55%,7.45%,-3.2%,22.1%
O=C(CC(C(=O)c1cccs1)c1ccsc1)c1ccsc1 (configuration not stated),-14%,-50.2%,-4.4%,7.55%,25.2%,-25.6%
COC(=O)Nc1nc2ccc(SC)cc2c(=O)[nH]1,-9.55%,-5.55%,3.2%,6.45%,-17.8%,-29.6%
CC(=O)Nc1ccc(S(=O)(=O)N/N=C(\C)c2csc3ccccc23)cc1,-2.7%,-5.25%,-19.9%,-16.1%,-4.05%,0.15%
COc1ccc(/C(Cl)=C/c2cc(OC)ccc2OC)cc1,-5.1%,-10.7%,-26.9%,-0.25%,-30.2%,-9.05%
O=C(/C=C/c1ccccc1)Oc1ccccc1,3.45%,5.55%,1.5%,-19.9%,23.8%,-4.85%
COC(=O)CC(C)N(c1cccc(Cl)c1)S(=O)(=O)c1ccc(C)cc1 (configuration not stated),52.3%,7.1%,76.3% (active),-30.9%,24.1%,32.5%
CNCCN(C)Cc1ccccc1,-17.4%,-24.6%,-3.8%,11%,10.7%,-8.3%
CC(=O)OCC1OC(n2c(C)c(N=Nc3ccccc3)c(C)c(C#N)c2=S)C(OC(C)=O)C(OC(C)=O)C1OC(C)=O (configuration not stated),-17.7%,-17.6%,-1.7%,-1%,-10.3%,14.8%
Cc1ccc(NC(=O)C(=O)C2NC(=S)NC2=O)c([N+](=O)[O-])c1 (configuration not stated),8.35%,3.25%,17.8%,20.1%,5.6%,8.55%
COc1ccc(-c2oc3cc(OC)c(OC)c(O)c3c(=O)c2OC)cc1,7.45%,0.25%,3.05%,9.05%,13.8%,-56.5%
CCOC(=O)/C(=C\c1c(C)[nH]c2ccccc12)P(=O)(OCC)OCC,-15.2%,-15.7%,-22.9%,-0.3%,-8.95%,11.5%
COc1ccc(S(=O)(=O)N/N=C\c2cc(I)cc(I)c2O)cc1,27.9%,7.9%,25.2%,14.6%,-1.8%,5.1%
